# Calls of active or inactive are those of the source.
# Legend:
# [1] = small molecules captured by biotinylated probe aFSTL3 – biochemical, small-molecule microarray, fluorescence 635/667, stem cell growth factor project, primary screen (AID 1064); conditions: higher = more signal;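 also: measures binding of the biotinylated anti-FSTL3 antibody to printed compounds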
# [2] = binders from COS7 lysate, DM2A8 probe, primary screen, torsin A project, cell lysate, small-molecule microarray, fluorescence 635/667 (AID 1065); conditions: higher = more signal, COS7 lysate expressing mutant human TOR1A
# [3] = small molecules captured by biotinylated probe aFGF2 – biochemical, small-molecule microarray, fluorescence 635/667, stem cell growth factor project, primary screen (AID 1067); conditions: higher = more signal;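 also: measures binding of biotinylated aFGF2 protein to printed compounds on slides; z-score merges feature fluorescence and signal-to-noise across triplicate slides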
# [4] = small molecules captured by biotinylated probe aFGF10 – biochemical, small-molecule microarray, fluorescence 635/667, stem cell growth factor project, primary screen (AID 1071); conditions: higher = more signal;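 also: score merges 667 nm spot intensity and signal to noise from triplicate slides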
# [5] = biological target: Neurogenic locus notch homolog protein 2 (Homo sapiens) (UniProt Q04721); assay: small molecules binding Notch2 protein – biochemical, small-molecule microarray, 635 nm fluorescence, stem cell growth factors, primary screen (AID 1073); conditions: higher = more signal
# Neurogenic locus notch homolog protein 2 (Homo sapiens), sequence (Q04721 whole entry, looked up, canonical isoform): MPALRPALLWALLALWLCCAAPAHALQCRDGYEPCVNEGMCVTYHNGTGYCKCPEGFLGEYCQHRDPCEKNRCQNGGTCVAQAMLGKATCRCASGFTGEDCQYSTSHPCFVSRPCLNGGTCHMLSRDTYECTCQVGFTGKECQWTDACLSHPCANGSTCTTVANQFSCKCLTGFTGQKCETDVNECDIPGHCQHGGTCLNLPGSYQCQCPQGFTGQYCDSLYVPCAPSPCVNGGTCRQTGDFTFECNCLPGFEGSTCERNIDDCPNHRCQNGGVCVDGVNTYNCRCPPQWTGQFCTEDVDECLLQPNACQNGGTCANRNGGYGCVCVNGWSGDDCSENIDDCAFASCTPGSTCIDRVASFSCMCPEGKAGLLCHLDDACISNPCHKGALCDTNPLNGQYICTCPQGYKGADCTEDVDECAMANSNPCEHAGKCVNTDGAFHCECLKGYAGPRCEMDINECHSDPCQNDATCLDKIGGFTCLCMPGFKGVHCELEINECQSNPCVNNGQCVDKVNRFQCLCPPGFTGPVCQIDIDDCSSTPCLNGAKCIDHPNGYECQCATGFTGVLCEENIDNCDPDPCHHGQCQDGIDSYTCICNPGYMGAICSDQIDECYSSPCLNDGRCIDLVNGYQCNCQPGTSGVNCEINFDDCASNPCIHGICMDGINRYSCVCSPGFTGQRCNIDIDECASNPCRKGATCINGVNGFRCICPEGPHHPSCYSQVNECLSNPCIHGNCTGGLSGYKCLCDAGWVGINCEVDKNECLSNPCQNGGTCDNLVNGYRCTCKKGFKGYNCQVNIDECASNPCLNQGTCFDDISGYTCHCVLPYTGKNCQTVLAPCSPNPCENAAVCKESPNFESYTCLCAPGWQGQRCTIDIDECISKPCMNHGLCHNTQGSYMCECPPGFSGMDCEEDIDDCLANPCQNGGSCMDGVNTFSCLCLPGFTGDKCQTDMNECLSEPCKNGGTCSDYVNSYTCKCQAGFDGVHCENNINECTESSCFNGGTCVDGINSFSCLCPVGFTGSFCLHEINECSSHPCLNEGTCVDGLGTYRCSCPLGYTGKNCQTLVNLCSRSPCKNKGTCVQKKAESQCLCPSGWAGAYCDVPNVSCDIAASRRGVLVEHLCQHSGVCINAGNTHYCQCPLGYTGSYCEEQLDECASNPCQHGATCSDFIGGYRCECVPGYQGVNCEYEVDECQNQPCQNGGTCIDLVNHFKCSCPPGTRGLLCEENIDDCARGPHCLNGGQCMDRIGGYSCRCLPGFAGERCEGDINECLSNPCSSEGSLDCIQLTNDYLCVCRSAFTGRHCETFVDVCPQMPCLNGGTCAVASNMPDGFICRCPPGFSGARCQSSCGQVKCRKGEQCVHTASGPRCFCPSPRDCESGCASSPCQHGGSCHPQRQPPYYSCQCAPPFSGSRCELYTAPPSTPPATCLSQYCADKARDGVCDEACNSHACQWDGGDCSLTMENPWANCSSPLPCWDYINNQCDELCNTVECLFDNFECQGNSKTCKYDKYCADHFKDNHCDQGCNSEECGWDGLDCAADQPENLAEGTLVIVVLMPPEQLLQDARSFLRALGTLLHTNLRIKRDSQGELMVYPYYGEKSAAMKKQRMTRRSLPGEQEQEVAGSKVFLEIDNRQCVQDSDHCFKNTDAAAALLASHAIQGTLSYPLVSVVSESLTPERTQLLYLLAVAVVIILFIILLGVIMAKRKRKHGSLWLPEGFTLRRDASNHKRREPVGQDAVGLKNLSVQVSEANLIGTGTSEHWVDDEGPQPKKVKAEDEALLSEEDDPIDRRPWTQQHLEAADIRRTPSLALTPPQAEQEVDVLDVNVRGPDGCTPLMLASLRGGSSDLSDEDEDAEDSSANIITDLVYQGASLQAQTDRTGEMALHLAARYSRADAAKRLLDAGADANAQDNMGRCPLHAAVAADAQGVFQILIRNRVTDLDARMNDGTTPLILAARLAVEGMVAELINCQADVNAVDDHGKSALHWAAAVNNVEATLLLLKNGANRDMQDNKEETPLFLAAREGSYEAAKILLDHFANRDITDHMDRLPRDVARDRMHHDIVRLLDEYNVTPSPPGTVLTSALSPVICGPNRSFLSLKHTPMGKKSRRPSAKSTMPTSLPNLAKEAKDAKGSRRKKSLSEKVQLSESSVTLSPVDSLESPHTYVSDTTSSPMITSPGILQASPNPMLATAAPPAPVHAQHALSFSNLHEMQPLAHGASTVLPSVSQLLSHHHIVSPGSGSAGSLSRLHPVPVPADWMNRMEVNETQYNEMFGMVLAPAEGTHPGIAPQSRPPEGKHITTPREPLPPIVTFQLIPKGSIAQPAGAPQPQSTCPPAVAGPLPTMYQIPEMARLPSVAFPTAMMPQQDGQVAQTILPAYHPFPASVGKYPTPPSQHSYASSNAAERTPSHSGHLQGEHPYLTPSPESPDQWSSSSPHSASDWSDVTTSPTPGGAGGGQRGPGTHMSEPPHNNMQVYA
# [6] = biological target: Pro-neuregulin-1, membrane-bound isoform (Homo sapiens) (UniProt Q02297); assay: small molecules binding neuregulin-1 protein – biochemical, small-molecule microarray, fluorescence 635/667, psychiatric disease protein project, primary screen (AID 1075); conditions: NRG1 binding, 635 nm fluorescence, higher = more signal;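 also: score combines 667 nm spot fluorescence with signal to noise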
# Pro-neuregulin-1, membrane-bound isoform (Homo sapiens), sequence (Q02297 whole entry, looked up, the tested form may be a part, canonical isoform): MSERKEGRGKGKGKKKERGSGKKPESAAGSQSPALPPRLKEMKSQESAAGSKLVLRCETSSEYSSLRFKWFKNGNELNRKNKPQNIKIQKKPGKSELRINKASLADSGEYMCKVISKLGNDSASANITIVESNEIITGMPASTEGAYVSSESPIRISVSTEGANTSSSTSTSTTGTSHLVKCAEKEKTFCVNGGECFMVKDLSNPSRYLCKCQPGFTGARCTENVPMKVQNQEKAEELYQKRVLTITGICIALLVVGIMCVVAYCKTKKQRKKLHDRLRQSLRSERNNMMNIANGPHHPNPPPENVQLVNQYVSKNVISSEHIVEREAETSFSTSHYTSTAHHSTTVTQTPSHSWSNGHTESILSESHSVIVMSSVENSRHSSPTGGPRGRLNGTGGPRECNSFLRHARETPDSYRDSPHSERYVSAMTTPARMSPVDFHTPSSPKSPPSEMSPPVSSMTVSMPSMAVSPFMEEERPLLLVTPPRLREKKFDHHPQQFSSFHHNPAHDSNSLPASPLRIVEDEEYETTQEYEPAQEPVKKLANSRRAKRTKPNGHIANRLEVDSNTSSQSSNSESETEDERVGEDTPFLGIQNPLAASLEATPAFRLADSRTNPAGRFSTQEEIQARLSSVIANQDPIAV
# [7] = system: Neuregulin-1 EGF-like domain; assay: small molecules binding NRG1 EGF domain – biochemical, small-molecule microarray, 635 nm fluorescence, primary screen (AID 1081); conditions: higher = more signal;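 also: binding of the protein to compounds printed on small-molecule microarray slides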
# [8] = FRG1 expression reporter modulators in myotubes – cell-based, C2C12 myotubes, firefly/Renilla luciferase, luminescence, FRG1 inhibition for FSHD, primary screen (AID 1084); conditions: FRG1 promoter luciferase, higher = more signal, called active from +8 up or from −8 down
# [9] = small molecules captured by biotinylated probe aFST – biochemical, small-molecule microarray, fluorescence 635/667, stem cell growth factor project, primary screen (AID 1086); conditions: higher = more signal;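 also: score merges 667 nm fluorescence with signal-to-noise of each printed compound spot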
# [10] = binders of probe aHhip on microarray, primary screen, stem cell growth factor project, biochemical, small-molecule microarray, fluorescence 635/667 (AID 1087); conditions: higher = more signal;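 also: score merges spot fluorescence at 667nm with spot signal to noise ratio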
SMILES,composite z-score [1],composite z-score [2],composite z-score [3],composite z-score [4],composite z-score [5],composite z-score [6],composite z-score [7],z-score [8],composite z-score [9],composite z-score [10]
C=C(COC)/C(=C/C[C@@H](OC(C)=O)c1cccc(OCCO)c1)c1cnc2ccccc2c1,0.305,-0.116,-0.076,0.826,1.63,0.679,1.18,3.42 (inactive),0.134,-0.214
C=CCOC(=O)[C@H]1[C@@H]2C(=O)O[C@@H](c3ccccc3)[C@@H](c3ccccc3)N2[C@@H](c2ccc(OCCOC(=O)[C@@H]3C[C@@H]4C(=O)N[C@@H](Cc5ccccc5)C(=O)N4[C@@H]3c3ccc(O)cc3)cc2)[C@]12C(=O)Nc1ccc(I)cc12,1.36,0.0366,-0.0861,0.449,0.437,0.422,1.08,1.3 (inactive),0.258,-0.0645
Cc1ccc(S(=O)(=O)N2[C@@H](c3ccccc3)C(C(=O)O)=C[C@H]2C(C)(C)C)cc1,-0.316,1.81,0.0103,0.611,1.45,1.37,1.23,-1.84 (inactive),0.736,-0.156
Cc1c(NC(=O)/C(C#N)=C/C=C/c2ccc([N+](=O)[O-])cc2)c(=O)n(-c2ccccc2)n1C,-0.309,0.129,-0.0718,0.906,1.63,1.65,1.25,3.34 (inactive),0.854,-0.0867
O=C(O)C1=CC[C@H]2C(=O)N(c3ccccc3)C(=O)[C@@H]12,0.115,-0.037,0.0601,0.676,1.58,0.42,1.16,-0.127 (inactive),0.914,0.0749
COc1c(C)cc(-c2cc3c(c(CCc4ccccc4)n2)[Si](C(C)C)(C(C)C)O[C@H]3c2ccccc2)cc1C,-0.473,-0.0939,-0.166,-0.0024,-0.0773,-0.133,-0.0748,-0.278 (inactive),0.125,-0.0296
C=CCNC(=O)[C@@H]1[C@H]2C(=O)O[C@H](c3ccccc3)[C@H](c3ccccc3)N2[C@H](c2ccc(OCCO)cc2)[C@@]12C(=O)Nc1ccc(C#CCNC(N)=O)cc12,0.18,-0.262,-0.22,0.169,-1.01,0.43,0.184,0.243 (inactive),0.675,-0.191
COCCCNC(=O)[C@@]1(Cc2ccccc2I)c2ccccc2C(=O)N(Cc2ccccc2OC)[C@H]1c1ccc(CO)cc1,0.841,0.32,0.096,0.655,-1.09,1.3,1.3,-2.86 (inactive),-0.523,-0.195
COc1ccc(CCNC(=O)[C@@H]2c3ccccc3C(=O)N(Cc3cc(F)cc(C(F)(F)F)c3)[C@H]2c2ccc(CO)cc2)cc1,1.65,0.705,0.272,0.235,0.158,1.17,0.975,-1.36 (inactive),2.49,-0.251
CC(C)Cc1ccc(CN2CC[C@@H](NC(=O)c3ccccc3)C2)cc1,0.0315,0.481,-0.176,-0.102,-0.859,0.638,-0.368,-0.623 (inactive),-0.174,-0.13
CC(C)c1ccc(NN2C(C(O)C3CCCCC3)C=CC3C(=O)N(c4ccccc4)C(=O)C32)cc1 (stereo not given),0.249,0.333,0.224,0.509,1.6,1.22,1,-1.09 (inactive),1.62,0.142
COc1ccc([Si](C)(C)[C@H]2[C@H](CC(=O)N3CCC[C@H]3CO)O[C@@]3(C(=O)N(Cc4cccc(N5CCCCC5=O)c4)c4ccccc43)[C@@H]2C)cc1,-0.381,0.519,-0.126,0.682,0.757,0.836,1.14,-3.74 (inactive),0.0346,-0.0296
[N-]=[N+]=NCc1ccccc1[C@H]1OC(c2ccc(OCCCO)cc2)=N[C@@]1(Cc1ccccc1N=[N+]=[N-])C(N)=O,0.0097,0.998,0.05,0.995,1.54,1.7,1.11,4.46 (inactive),1.76,-0.156
O=C1O[C@H](c2ccccc2)[C@H](c2ccccc2)N2[C@H]1[C@@H](C(=O)O)[C@]1(C(=O)Nc3ccc(C#CC4(O)CCCCCC4)cc31)[C@H]2c1ccccc1OCCO,-0.304,1.43,0.0322,0.85,1.11,0.278,1.19,-0.283 (inactive),0.39,0.781
CC(C)N1CC=CC23O[C@@H]4/C=C\CCCOC(=O)C4[C@H]2C(=O)N(C(C)CO)[C@@H]3C1=O (stereo not given in full),-0.396,-0.237,-0.201,-0.789,-0.911,0.383,0.522,-0.798 (inactive),-0.588,-0.303
O=C1OCC=C[C@H]2OC34C=CCN(Cn5nnc6ccccc65)C(=O)[C@H]3N(CCO)C(=O)[C@@H]4[C@@H]12 (stereo not given in full),0.645,1.9,-0.129,-0.749,-1.45,0.864,0.579,0.13 (inactive),-0.406,-0.139
COc1ccc(C#Cc2ccc3c(c2)[C@]2(C(=O)N3)[C@H](c3ccccc3OCCO)N3[C@H](c4ccccc4)[C@H](c4ccccc4)OC(=O)[C@H]3[C@@H]2C(=O)NC[C@H](O)c2ccccc2)cc1,-0.38,0.203,-0.0628,0.146,1,0.698,1.27,0.621 (inactive),0.469,0.21
C=CCNC(=O)[C@@H]1[C@H]2C(=O)O[C@H](c3ccccc3)[C@H](c3ccccc3)N2[C@H](c2ccc(OCCO)cc2)[C@@]12C(=O)Nc1ccc(C#CC3=CCCCC3)cc12,-0.607,0.308,-0.0442,0.924,1.02,1.28,1.29,-0.138 (inactive),0.597,-0.186
O=C(NC1CC1)[C@@H]1c2ccccc2C(=O)N(C2CCCCC2)[C@H]1c1ccc(CO)cc1,0.954,0.642,0.0611,-0.142,0.254,1.79,1.29,-0.601 (inactive),0.575,-0.228
C=CC[C@]1(C(=O)NCC(O)CO)N=C(c2ccc(OCCCO)cc2)O[C@H]1c1ccccc1CN=[N+]=[N-] (stereo not given in full),1,1.23,-0.0316,0.36,-0.757,0.323,1.23,-0.27 (inactive),0.267,0.189
CCOC(=O)C[C@H]1[C@H](OC(=O)Cc2ccc3c(c2)OCO3)[C@@H](NC(=O)CC(C)C)c2cc(OCCCO)ccc2N1C(=O)c1ccc2ccccc2n1,-0.306,1.01,0.0435,0.43,0.834,1.01,0.518,-3.21 (inactive),0.376,-0.344
O=C1N(Cc2ccccc2)Cc2ccccc2C[C@@]12COC(c1ccc(OCCCO)cc1)=N2,1.18,0.455,-0.0428,-0.0784,-0.0568,0.605,1.21,-1.58 (inactive),0.419,0.369
CCOC(=O)C[C@H]1[C@H](OC(=O)c2ccc(-c3ccccc3)cc2)[C@@H](NC(=O)c2ccc(-c3ccccc3)cc2)c2cc(OCCCO)ccc2N1C(=O)c1ccccc1,-0.326,0.254,-0.0317,0.573,0.528,0.534,0.905,-0.281 (inactive),0.627,-0.213
COC(=O)[C@@]1(Cc2ccc(F)cc2)[C@H]2c3cc(C(=O)N(C)C)n(Cc4ccsc4Br)c3C[C@H]2CN1C(=O)c1ccccc1,2.25,-0.3,0.915,1.01,1.83,1.88,0.529,1.94 (inactive),2.68,3.87
COc1ccc([Si](C)(C)[C@H]2[C@H](CC(=O)N(CCO)Cc3ccccc3)O[C@@]3(C(=O)N(Cc4ccc(N5C(=O)c6cccc7cccc5c67)cc4)c4ccccc43)[C@@H]2C)cc1,-0.0915,0.285,-0.0249,0.479,0.141,1.14,1.14,-3.26 (inactive),0.193,0.12
O=C1O[C@@H](c2ccccc2)[C@@H](c2ccccc2)N2[C@@H](c3ccc(OCCO)cc3)[C@]3(C(=O)Nc4ccc(C#CC5=CCCCC5)cc43)[C@@H](C(=O)Nc3nc4ccccc4s3)[C@H]12,-0.574,0.0484,-0.357,0.3,0.91,0.744,0.651,4.67 (inactive),-1.06,-1.07
COCCOC(=O)N1C(=O)[C@@]2(c3cc(C#CCC(C(=O)OC)C(=O)OC)ccc31)[C@H](c1ccc(O)cc1)N1[C@H](c3ccccc3)[C@H](c3ccccc3)OC(=O)[C@H]1[C@@H]2C(=O)N1CCc2cc(OC)c(OC)cc2C1,0.0804,0.838,-0.0538,0.818,1.21,1.04,1.14,0.336 (inactive),0.186,0.224
